According to PubChem BioAssay (EPA / NIEHS):
The source made the active and inactive calls. How the source made its calls: active means hit-call score of the fitted dose curve at least 0.9, where 1 is the maximum; inactive means score below 0.9.

Columns and labels:
[1] = APR_HepG2_NuclearSize_72hr: Apredica 72-hour HepG2 Assay for Nuclear Size (AID 2282925); details: high-content imaging, actives raise or lower the signal
Summary of the method: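 Compounds (0.39–200 uM, final DMSO 0.5%) were applied to HepG2 for 72 hr. Cells were then formaldehyde-fixed, permeabilized and labelled with Hoechst 33342. Nuclear diameter was quantified from six images per well.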

[2] = ATG_CRE_CIS: Attagene CIS-FACTORIAL HepG2 Assay for human cAMP Responsive Element (CRE) binding protein 3 (AID 2282926); details: HepG2 CRE cis-reporter, Attagene multiplexed mRNA; actives raise or lower the signal
Summary of the method: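 Induced reporter mRNA from a CRE cis element, measured in HepG2 among many multiplexed units at 24 h. Detection used RT-PCR plus capillary electrophoresis of fluorescent fragments; DMSO served as negative control.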

[3] = molecular target: CCAAT/enhancer-binding protein beta (Homo sapiens) (UniProt P17676); experiment: ATG_C_EBP_CIS: Attagene CIS-FACTORIAL HepG2 Assay for human CCAAT/Enhancer Binding Protein (C/EBP) beta (AID 2282927); details: HepG2 Attagene cis-factorial transcription factor reporter; actives raise or lower the signal
Summary of the method: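 RT-PCR/capillary electrophoresis fluorescence of reporter mRNA, 24 h post-dose, in HepG2 cells carrying transfected cis-promoter reporter units. Bidirectional curve fitting against DMSO baseline captures gain or loss of signal.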

[4] = ATG_CMV_CIS: Attagene CIS-FACTORIAL HepG2 Assay for human CMV (Internal Marker) (AID 2282928); details: HepG2 CMV promoter reporter, transcription factor profiling; actives raise or lower the signal;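 further: endpoint acts as a background internal control marker rather than a target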
Summary of the method: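 Reporter transcripts from transfected HepG2 cells are isolated after 24 h of chemical dosing, reverse-transcribed and amplified. Fragments labeled with 6-FAM are cut with HpaI and quantified by capillary electrophoresis; DMSO defines baseline.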

[5] = ATG_DR4_LXR_CIS: Attagene CIS-FACTORIAL HepG2 Assay for human Liver X Receptor (LXR), DR4 submotif (AID 2282929); details: HepG2 Attagene DR4 cis-reporter, mRNA transcription; actives raise or lower the signal
Summary of the method: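 Endogenous factor activity at a DR4 cis-element is read as reporter mRNA in transiently transfected HepG2 cells. Exposure lasts 24 h; transcripts are amplified, fluorescently labelled and sized by capillary electrophoresis, with DMSO as baseline.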

[6] = molecular target: Aryl hydrocarbon receptor (Homo sapiens) (UniProt P35869); experiment: ATG_Ahr_CIS: Attagene CIS-FACTORIAL HepG2 Assay for human Aryl Hydrocarbon Receptor (Ahr) (AID 2282930); details: HepG2 AhR cis-factorial reporter transcription; actives raise or lower the signal
Summary of the method: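 HepG2 cells transiently transfected with cis-element-driven multiplexed reporter transcription units; endogenous transcription factor activity measured as reporter mRNA 24 h after dosing. RT-PCR, 6-FAM labelling, HpaI digestion, capillary electrophoresis; bidirectional fitting versus DMSO baseline.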

[7] = ATG_AP_1_CIS: Attagene CIS-FACTORIAL HepG2 Assay for human Activator Protein 1 (AP-1) (AID 2282931); details: HepG2 Attagene cis-factorial AP-1 reporter mRNA; actives raise or lower the signal
Summary of the method: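 Fluorescence of labelled PCR fragments separated by capillary electrophoresis gives reporter mRNA levels. HepG2 with transfected cis-regulated reporter units, 24 h exposure; DMSO serves as baseline for bidirectional curve fits.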

[8] = ATG_AP_2_CIS: Attagene CIS-FACTORIAL HepG2 Assay for human Activator Protein 2 (AP-2) (AID 2282932); details: HepG2 AP-2 cis-reporter, Attagene transcription factor profiling; actives raise or lower the signal
Summary of the method: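 Cells (HepG2) transfected with promoter-driven reporter constructs, treated 24 h. Total RNA reverse-transcribed, reporter cDNA PCR-amplified, FAM-labelled by primer extension, digested, resolved by capillary electrophoresis. Activity fitted both directions versus DMSO.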

[9] = ATG_BRE_CIS: Attagene CIS-FACTORIAL HepG2 Assay for human Bone Morphogenetic Protein (BMP) Response Element (BRE) (AID 2282933); details: HepG2 BMP response element reporter, Attagene transcription factor profiling; actives raise or lower the signal
Summary of the method: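 Transient MRTU transfection of human HepG2 liver cells; 24 h compound treatment; total RNA isolated, reverse-transcribed, PCR-amplified, 6-FAM labelled, HpaI-cut, capillary electrophoresis. DMSO = negative control/baseline, bidirectional fit.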

[10] = molecular target: Retinoic acid receptor alpha (Homo sapiens) (UniProt P10276); experiment: ATG_DR5_RAR_CIS: Attagene CIS-FACTORIAL HepG2 Assay for human Retinoic Acid Receptor Alpha (RARE), DR5 submotif (AID 2282934); details: HepG2 Attagene cis-factorial RARE DR5 reporter, mRNA; actives raise or lower the signal;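 on AC50: reporter responds to endogenous RAR alpha beta and gamma in HepG2 not RARA alone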
Summary of the method: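 HepG2 cells transiently transfected with multiplexed reporter units under cis (DR5 RARE) promoters, so endogenous transcription factor activity is measured. After 24 h compound exposure, reporter mRNA is quantified by RT-PCR with fluorescent labelling and capillary electrophoresis; bidirectional fitting versus DMSO.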

[11] = molecular target: Transcription factor E2F1 (Homo sapiens) (UniProt Q01094); experiment: ATG_E2F_CIS: Attagene CIS-FACTORIAL HepG2 Assay for human E2F Transcription Factor 1 (AID 2282935); details: HepG2 Attagene cis-reporter, E2F reporter RNA transcripts; actives raise or lower the signal
Summary of the method: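 First, HepG2 cells were transfected with reporter transcription units. Next, they were dosed for 24 h. Then RNA was isolated, converted to cDNA, PCR-amplified, FAM-labeled, HpaI-digested and analyzed by capillary electrophoresis.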

[12] = ATG_E_Box_CIS: Attagene CIS-FACTORIAL HepG2 Assay for human Enhancer Box (E-box) (AID 2282936); details: HepG2 E-box cis-reporter transcription, actives raise or lower the signal
Summary of the method: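 Endogenous transcription factor activity was sensed in human HepG2 liver cells through transfected cis-promoter reporter units. After 24 h of dosing, total RNA was reverse-transcribed and reporter cDNA resolved by capillary electrophoresis.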

[13] = ATG_M_61_CIS: Attagene CIS-FACTORIAL HepG2 Assay for M61 Transcription Factor (Internal Marker) (AID 2282937); details: HepG2 Attagene CIS-FACTORIAL M61 internal marker reporter; actives raise or lower the signal
Summary of the method: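 This endpoint serves as an internal background control within a multiplexed HepG2 cis-reporter panel. Cells are exposed for 24 h; reporter mRNA is amplified, fluorescently labelled and sized by capillary electrophoresis, with DMSO as negative control.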

[14] = ATG_M_19_CIS: Attagene CIS-FACTORIAL HepG2 Assay for M19 Transcription Factor (Internal Marker) (AID 2282939); details: HepG2 Attagene CIS-FACTORIAL M19 internal marker reporter; actives raise or lower the signal
Summary of the method: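 Transfect HepG2 with MRTU reporter library → dose chemical, 24 h → isolate total RNA, reverse-transcribe with oligo(dT) → PCR, 6-FAM label, HpaI cut (2 h, 37 C) → capillary electrophoresis. Bidirectional fit vs DMSO.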

[15] = ATG_ERE_CIS: Attagene CIS-FACTORIAL HepG2 Assay for Estrogen Response Element (ERE) (AID 2282940); details: HepG2 ERE cis-reporter, Attagene RNA transcript; actives raise or lower the signal
Summary of the method: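 Transient MRTU transfection of human HepG2; cis-element promoters; 24 h dosing; total RNA → RT (oligo dT) → PCR → 6-FAM primer extension → HpaI digest → CE fluorescence. Bidirectional fit, DMSO baseline.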

[16] = ATG_Ets_CIS: Attagene CIS-FACTORIAL HepG2 Assay for human Erythroblast Transformation Specific (ETS) (AID 2282941); details: HepG2 ETS cis-reporter transcription, actives raise or lower the signal
Summary of the method: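 Bidirectional fit versus DMSO of reporter mRNA signal, detected by RT-PCR and capillary electrophoresis in HepG2 cells transiently transfected with cis-element reporters and dosed 24 h.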

[17] = molecular target: Hepatocyte nuclear factor 3-beta (Homo sapiens) (UniProt Q9Y261); experiment: ATG_FoxA2_CIS: Attagene CIS-FACTORIAL HepG2 Assay for human Forkhead box A2 (FOXA2) (AID 2282942); details: HepG2 cis-reporter transcription factor activity, 24 h; actives raise or lower the signal
Summary of the method: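 Cells: HepG2, transient multiplex reporter transfection. Exposure 24 h. Detection: reporter-specific RT-PCR, fluorescent labelling, restriction digest, capillary electrophoresis. Analysis: bidirectional curve fit, DMSO as negative control.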

[18] = ATG_FoxO_CIS: Attagene CIS-FACTORIAL HepG2 Assay for human Forkhead box O (FoxO) (AID 2282943); details: HepG2 Attagene cis-reporter, FoxO element, mRNA; actives raise or lower the signal
Summary of the method: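 HepG2 cells transiently transfected with cis-promoter-driven multiple reporter transcription units; 24 h after chemical dosing, reporter mRNA quantified by RT-PCR, fluorescent primer extension, HpaI digestion and capillary electrophoresis. Bidirectional fitting versus DMSO baseline.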

[19] = ATG_GATA_CIS: Attagene CIS-FACTORIAL HepG2 Assay for human GATA Binding Protein (AID 2282944); details: HepG2 GATA cis-element reporter, Attagene multiplex mRNA; actives raise or lower the signal
Summary of the method: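 Transient MRTU transfection, HepG2, 24 h compound exposure. Total RNA → oligo(dT) RT → PCR → 6-FAM primer extension → HpaI cut → CE. Bidirectional fit vs DMSO.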

[20] = ATG_EGR_CIS: Attagene CIS-FACTORIAL HepG2 Assay for human Early Growth Response 1 (EGR1) (AID 2282938); details: HepG2 Attagene CIS-FACTORIAL EGR reporter mRNA; actives raise or lower the signal
Summary of the method: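 HepG2, transient MRTU transfection (cis promoters), 24 h compound. RNA → RT (oligo-dT) → PCR → 6-FAM labelling → HpaI cut → CE fluorescence. Bidirectional fit, DMSO baseline.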

Chain of Aryl hydrocarbon receptor (Homo sapiens) (P35869 whole entry, looked up): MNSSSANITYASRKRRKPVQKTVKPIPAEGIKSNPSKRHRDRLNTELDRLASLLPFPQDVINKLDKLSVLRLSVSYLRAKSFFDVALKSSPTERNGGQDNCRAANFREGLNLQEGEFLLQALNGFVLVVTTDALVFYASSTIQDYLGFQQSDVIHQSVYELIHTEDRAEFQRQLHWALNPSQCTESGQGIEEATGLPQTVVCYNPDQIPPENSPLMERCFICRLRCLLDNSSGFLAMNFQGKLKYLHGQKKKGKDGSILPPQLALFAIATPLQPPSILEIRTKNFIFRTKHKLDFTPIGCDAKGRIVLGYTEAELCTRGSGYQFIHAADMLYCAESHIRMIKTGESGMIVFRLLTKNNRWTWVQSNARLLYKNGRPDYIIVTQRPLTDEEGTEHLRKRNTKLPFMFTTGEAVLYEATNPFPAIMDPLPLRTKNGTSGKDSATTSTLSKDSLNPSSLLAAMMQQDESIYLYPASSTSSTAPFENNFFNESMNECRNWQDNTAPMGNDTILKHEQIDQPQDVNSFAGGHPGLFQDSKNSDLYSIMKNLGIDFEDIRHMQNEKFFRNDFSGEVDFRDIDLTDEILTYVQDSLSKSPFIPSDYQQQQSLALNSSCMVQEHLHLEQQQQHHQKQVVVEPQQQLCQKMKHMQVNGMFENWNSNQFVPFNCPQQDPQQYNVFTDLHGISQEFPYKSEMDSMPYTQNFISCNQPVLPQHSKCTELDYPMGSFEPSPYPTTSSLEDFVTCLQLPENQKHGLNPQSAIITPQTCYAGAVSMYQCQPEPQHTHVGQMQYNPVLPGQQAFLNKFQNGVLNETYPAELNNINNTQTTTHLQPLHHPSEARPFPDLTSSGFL
Chain of Retinoic acid receptor alpha (Homo sapiens) (P10276 whole entry, looked up): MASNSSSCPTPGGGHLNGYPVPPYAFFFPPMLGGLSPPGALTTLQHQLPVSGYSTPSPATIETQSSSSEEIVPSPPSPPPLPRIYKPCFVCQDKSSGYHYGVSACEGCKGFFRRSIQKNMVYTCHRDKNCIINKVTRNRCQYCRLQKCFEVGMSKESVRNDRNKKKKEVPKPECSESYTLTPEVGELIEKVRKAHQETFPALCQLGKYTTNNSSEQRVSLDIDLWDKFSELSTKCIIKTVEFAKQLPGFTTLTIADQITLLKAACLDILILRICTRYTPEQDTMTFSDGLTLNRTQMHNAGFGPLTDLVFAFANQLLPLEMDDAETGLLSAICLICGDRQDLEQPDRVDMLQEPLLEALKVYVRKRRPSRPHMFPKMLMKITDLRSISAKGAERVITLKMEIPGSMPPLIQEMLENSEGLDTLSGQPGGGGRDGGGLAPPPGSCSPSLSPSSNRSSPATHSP
Chain of Hepatocyte nuclear factor 3-beta (Homo sapiens) (Q9Y261 whole entry, looked up): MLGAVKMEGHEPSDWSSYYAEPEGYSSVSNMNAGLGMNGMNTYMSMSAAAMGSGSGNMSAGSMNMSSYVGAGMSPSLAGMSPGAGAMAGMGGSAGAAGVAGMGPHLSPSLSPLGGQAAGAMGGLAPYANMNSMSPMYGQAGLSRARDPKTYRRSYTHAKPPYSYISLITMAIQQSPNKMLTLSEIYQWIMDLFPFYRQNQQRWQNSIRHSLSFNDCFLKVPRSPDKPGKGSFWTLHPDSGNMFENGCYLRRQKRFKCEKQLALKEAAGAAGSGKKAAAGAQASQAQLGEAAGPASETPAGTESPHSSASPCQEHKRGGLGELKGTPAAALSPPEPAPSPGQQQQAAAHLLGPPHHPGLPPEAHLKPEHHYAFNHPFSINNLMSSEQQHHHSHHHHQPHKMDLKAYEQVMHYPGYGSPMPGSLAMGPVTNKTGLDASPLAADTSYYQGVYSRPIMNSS
Chain of Transcription factor E2F1 (Homo sapiens) (Q01094 whole entry, looked up): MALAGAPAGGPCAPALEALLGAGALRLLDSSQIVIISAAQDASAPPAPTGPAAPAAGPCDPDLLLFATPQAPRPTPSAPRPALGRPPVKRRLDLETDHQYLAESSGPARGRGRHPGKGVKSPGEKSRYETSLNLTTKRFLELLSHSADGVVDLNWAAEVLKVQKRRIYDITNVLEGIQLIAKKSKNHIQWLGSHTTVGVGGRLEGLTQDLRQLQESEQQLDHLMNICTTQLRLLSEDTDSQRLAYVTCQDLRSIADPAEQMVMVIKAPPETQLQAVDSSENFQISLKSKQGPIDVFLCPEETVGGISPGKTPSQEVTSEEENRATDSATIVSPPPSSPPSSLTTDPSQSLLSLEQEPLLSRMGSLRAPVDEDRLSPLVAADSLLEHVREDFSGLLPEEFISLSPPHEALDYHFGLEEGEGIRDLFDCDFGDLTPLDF
Chain of CCAAT/enhancer-binding protein beta (Homo sapiens) (P17676 whole entry, looked up): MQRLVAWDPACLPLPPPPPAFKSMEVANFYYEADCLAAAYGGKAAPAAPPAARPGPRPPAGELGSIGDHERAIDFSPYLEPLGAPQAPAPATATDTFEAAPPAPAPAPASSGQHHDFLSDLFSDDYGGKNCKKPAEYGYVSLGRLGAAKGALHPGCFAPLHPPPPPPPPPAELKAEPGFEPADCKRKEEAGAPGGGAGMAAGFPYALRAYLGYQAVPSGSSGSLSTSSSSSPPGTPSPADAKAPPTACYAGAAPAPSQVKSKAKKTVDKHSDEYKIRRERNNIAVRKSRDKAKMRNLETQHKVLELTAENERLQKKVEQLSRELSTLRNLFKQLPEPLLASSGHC

CC1(C)C(C(=O)OC(C#N)c2cccc(Oc3ccccc3)c2)C1(C)C (stereo not given)
outcome [1]: inactive
outcome [2]: inactive
outcome [3]: inactive
outcome [4]: inactive
AC50 [5]: 14.3 µM (active)
outcome [6]: inactive
outcome [7]: inactive
outcome [8]: inactive
outcome [9]: inactive
AC50 [10]: 3.62 µM (active)
outcome [11]: inactive
outcome [12]: inactive
outcome [13]: inactive
outcome [14]: inactive
outcome [15]: inactive
outcome [16]: inactive
outcome [17]: inactive
outcome [18]: inactive
outcome [19]: inactive

Clc1cccc(C(Cl)(Cl)Cl)n1
outcome [1]: inactive
outcome [2]: inactive
outcome [3]: inactive
outcome [4]: inactive
outcome [5]: inactive
outcome [6]: inactive
outcome [7]: inactive
outcome [8]: inactive
outcome [9]: inactive
outcome [11]: inactive
outcome [12]: inactive
outcome [13]: inactive
outcome [14]: inactive
outcome [15]: inactive
outcome [16]: inactive
outcome [17]: inactive
outcome [19]: inactive

COC(=O)N(C(=O)N1CO[C@@]2(C(=O)OC)Cc3cc(Cl)ccc3C2=N1)c1ccc(OC(F)(F)F)cc1
outcome [1]: inactive
AC50 [2]: 0.67 µM (active)
outcome [3]: inactive
outcome [4]: inactive
AC50 [5]: 13.8 µM (active)
outcome [6]: inactive
outcome [8]: inactive
AC50 [9]: 2.96 µM (active)
outcome [10]: inactive
outcome [11]: inactive
outcome [12]: inactive
outcome [13]: inactive
outcome [20]: inactive
outcome [14]: inactive
outcome [15]: inactive
outcome [16]: inactive
outcome [17]: inactive
outcome [18]: inactive
outcome [19]: inactive

COCC(=O)N(c1c(C)cccc1C)C(C)C(=O)OC (stereo not given)
outcome [1]: inactive
outcome [2]: inactive
outcome [3]: inactive
outcome [4]: inactive
outcome [5]: inactive
AC50 [6]: 81.7 µM (active)
outcome [7]: inactive
outcome [8]: inactive
AC50 [9]: 50 µM (active)
outcome [10]: inactive
outcome [11]: inactive
outcome [12]: inactive
outcome [13]: inactive
outcome [20]: inactive
outcome [14]: inactive
outcome [15]: inactive
outcome [16]: inactive
outcome [17]: inactive
outcome [18]: inactive
outcome [19]: inactive

O=C(Nc1ccccc1-c1ccc(Cl)cc1)c1cccnc1Cl
outcome [1]: inactive
outcome [2]: inactive
AC50 [3]: 10.3 µM (active)
outcome [4]: inactive
outcome [5]: inactive
outcome [6]: inactive
outcome [7]: inactive
outcome [8]: inactive
outcome [9]: inactive
outcome [10]: inactive
outcome [11]: inactive
outcome [12]: inactive
outcome [13]: inactive
outcome [20]: inactive
outcome [14]: inactive
outcome [15]: inactive
outcome [16]: inactive
outcome [17]: inactive
outcome [19]: inactive

CC(C)(C)C(=O)C(Oc1ccc(Cl)cc1)n1cncn1 (stereo not given)
outcome [1]: inactive
AC50 [2]: 41.9 µM (active)
AC50 [3]: 50 µM (active)
outcome [4]: inactive
outcome [5]: inactive
AC50 [6]: 34.7 µM (active)
AC50 [7]: 74.2 µM (active)
outcome [8]: inactive
AC50 [9]: 50 µM (active)
AC50 [10]: 12.8 µM (active)
outcome [11]: inactive
outcome [12]: inactive
outcome [13]: inactive
outcome [14]: inactive
AC50 [15]: 20 µM (active)
outcome [16]: inactive
outcome [17]: inactive
outcome [19]: inactive

CC(C)Nc1nc(Cl)nc(NC(C)C)n1
outcome [1]: inactive
outcome [2]: inactive
outcome [3]: inactive
outcome [4]: inactive
outcome [5]: inactive
outcome [6]: inactive
outcome [7]: inactive
outcome [8]: inactive
outcome [9]: inactive
outcome [11]: inactive
outcome [12]: inactive
outcome [13]: inactive
outcome [14]: inactive
outcome [15]: inactive
outcome [16]: inactive
outcome [17]: inactive
outcome [18]: inactive
outcome [19]: inactive
